High-throughput results deposited in PubChem by Broad Institute.
Sampled rows, rich in hits. Any-hit rate of the full collection: about 3.1%.
PAX8 inh HTS: inhibitors of PAX8-driven TPO luciferase reporter, primary screen, RMG-I cells, single concentration; SteadyGlo, 24 h; inhibition, % at 12.6 µM; hit rate 1.2% among 360,000; AID 652154, 2013;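 active means mean replicate inhibition at least 60% with every replicate also reaching 60%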;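 further: luciferase light reporting Pax8 driven TPO promoter activity; plate controls were median of neutral control wells for no effect and mitoxantrone controls for full effect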
EWS-Fli inh: EWS/Fli-driven NR0B1 reporter inhibitors, primary screen, A673 cells, NR0B1 luciferase, luminescence, MLPCN library. viability-normalised. inhibition, % at 12.6 µM. hit rate 0.67% among 350,000;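 active means mean inhibition of at least 50% after viability correction, with every replicate also passing that limit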;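 further: firefly luciferase signal divided by Alamar Blue viability fluorescence both relative to DMSO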
Statin myotox sup: suppressors of statin myotoxicity in C2C12 myotubes, primary screen, cell-based, single point, plate reader. hit rate 0.78% among 330,000. rescue of ATP level, % at 7.49 µM. C2C12 myotubes + simvastatin, ATP luminescence, 48 h; scaled: DMSO 0, geranylgeraniol control 100. AID 602340, 2012;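 active means mean ATP rescue above about 67%, or every replicate alone reaching that limit, limit read from the data, passing the limit was not always enough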;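 further: myotubes were challenged with 10 µM simvastatin during compound exposure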
INS-1E GSIS act: GLuc luminescence reporter in INS-1E cells, primary screen for activators of glucose-dependent secretion of insulin | INS-1E GLuc reporter insulin secretion, 2-3 h | activation, % at 16.6 µM | hit rate 0.61% among 370,000 | AID 743287, 2014;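 active means lowest replicate activation of at least 40%, so every replicate reaches that level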;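 further: 0% = median of neutral control wells and 100% = median of IBMX positive control wells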
miR122 inh: miR-122 Renilla sensor signal increase in Huh7, primary screen, miR-122 inhibitor project, cell-based, single point, plate reader | Huh7 miR-122 Renilla luciferase sensor, 48 h; neutral wells = 0, positive control = 100 | activation (reporter increase), % at 12.5 µM | hit rate 0.3% among 340,000;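 active means mean replicate activation score at least 90 and every replicate individually at or above 90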;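 further: higher luciferase means less miR-122 activity so hits act as miR-122 inhibitors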
HIV Env fusion: inhibitors of HIV-1 Env-driven cell-cell fusion, primary screen, HeLa-JRFL effector, CEM21 target cells, luciferase. inhibition, % at 12.3 µM. hit rate 1.1% among 360,000;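 active means mean replicate inhibition score of at least 50 and every replicate individually at or above 50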;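 further: 0% = plate neutral controls and 100% = maraviroc near 300 nM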
Starred values were filed as active, the others as inactive; [ ] = another dose, or the depositor's remark.

Screening O=C(N[C@H]1CC[C@@H](CCn2cc(Cc3ccccc3)nn2)O[C@@H]1CO)c1ccccn1 returned PAX8 inh HTS 0.7, EWS-Fli inh -5.4, Statin myotox sup 1.9, INS-1E GSIS act -3.3 and HIV Env fusion -33.6[16.7 µM].
Screening O=C(CC1CC1)N1CC(=O)N2[C@H](C1)[C@H](c1ccc(/C=C/c3ccccc3)cc1)[C@@H]2CO returned EWS-Fli inh -4.8 and INS-1E GSIS act -9.8.
`COc1ccc(-c2cnc3c(c2)C(=O)N([C@@H](C)CO)C[C@H](C)[C@@H](CN(C)S(=O)(=O)c2ccc(OC)cc2)O3)cc1` gave EWS-Fli inh -3.2, Statin myotox sup -4.2, INS-1E GSIS act -13.2, miR122 inh 5.4[16.7 µM] and HIV Env fusion 19.0[16.7 µM].
For Cc1cccc(NC(=O)c2cc3n(n2)C(C(F)(F)F)CC(c2ccc4c(c2)OCO4)N3)c1 (configuration not stated) the results were INS-1E GSIS act -16.4 and HIV Env fusion 106.2*.
Screening Cc1ccc(-c2csc(NC(=O)C3CCN(S(=O)(=O)c4cccs4)CC3)n2)cc1 returned PAX8 inh HTS 17.0, INS-1E GSIS act -36.4 and HIV Env fusion 63.4*.
`CC[n+]1c(/C=C/N(C)c2ccccc2)oc2ccccc21` gave PAX8 inh HTS 49.6, EWS-Fli inh 7.1, INS-1E GSIS act -37.2, miR122 inh -1.7 and HIV Env fusion 19.3.
Cc1ccc(-n2c(=O)cc(N3CCN(C(=O)c4ccco4)CC3)[nH]c2=O)cc1 was read as PAX8 inh HTS 5.3, EWS-Fli inh 3.5, Statin myotox sup 101.8*, INS-1E GSIS act -4.8, miR122 inh 5.1 and HIV Env fusion -7.6.
For O=C(N[C@@H]1CC[C@@H](CCNC(=O)c2cnccn2)O[C@@H]1CO)c1ccc2c(c1)OCO2 the results were PAX8 inh HTS 3.2, EWS-Fli inh -4.3, Statin myotox sup 6.5, INS-1E GSIS act 6.2, miR122 inh -4.0[16.7 µM] and HIV Env fusion 10.3[16.7 µM].
Cc1nc(C)c(C(=O)Nc2ncc([N+](=O)[O-])s2)o1 was read as PAX8 inh HTS 22.5, EWS-Fli inh 57.5*, Statin myotox sup -20.0, INS-1E GSIS act -20.4, miR122 inh -9.1 and HIV Env fusion 13.3.
Screening O=C(NC1CCCc2ccccc21)C1CCN(S(=O)(=O)c2cccc(C(F)(F)F)c2)CC1 (configuration not stated) returned PAX8 inh HTS 69.6*, EWS-Fli inh 15.4, INS-1E GSIS act -20.0 and miR122 inh 2.3.
`CC1(C)Cc2c(cnn2-c2ccccc2)C(NC(=O)CCN2CCCC2=O)C1` (configuration not stated) gave PAX8 inh HTS -3.6, EWS-Fli inh 9.9, Statin myotox sup 9.2, INS-1E GSIS act 40.6* and HIV Env fusion 2.2.
For CNC[C@H]1Oc2c(NC(=O)c3nc4ccccc4s3)cccc2C(=O)N([C@@H](C)CO)C[C@@H]1C the results were PAX8 inh HTS -4.1, EWS-Fli inh -4.3, Statin myotox sup -14.4, INS-1E GSIS act 20.4, miR122 inh 3.6[16.7 µM] and HIV Env fusion 17.2[16.7 µM].
CCn1c(COc2ccc(Cl)cc2)nnc1SCc1nc2ccccc2[nH]1 was read as Statin myotox sup 12.6, miR122 inh 5.5 and HIV Env fusion 113.9*.
Screening C[C@@H]1CN([C@@H](C)CO)C(=O)c2cc(NS(=O)(=O)c3ccc(F)cc3)ccc2O[C@@H](C)CCCCO[C@H]1CN(C)CC1CC1 returned PAX8 inh HTS -2.5, INS-1E GSIS act -12.4, miR122 inh 2.4[16.7 µM] and HIV Env fusion -36.7[16.7 µM].
For C[C@H]1CN([C@@H](C)CO)C(=O)c2ccccc2-c2ccccc2CO[C@H]1CN(C)C(=O)Nc1ccccc1 the results were EWS-Fli inh -6.8 and INS-1E GSIS act -9.0.
CN(C)C(=O)C[C@H]1CC[C@H]2[C@@H](COC[C@H](O)CN2CC2CCCC2)O1 was read as PAX8 inh HTS -6.8, EWS-Fli inh 2.2, Statin myotox sup -2.1, INS-1E GSIS act 1.7 and miR122 inh 0.4[16.7 µM].
Screening CC=Cc1ccc2n(c1=O)C[C@@H]1[C@@H](CO)[C@H](C(=O)NCC)N(C(=O)CC3CC3)[C@H]21 (mixture of isomers) returned PAX8 inh HTS 0.7, EWS-Fli inh -2.7, Statin myotox sup 42.4, INS-1E GSIS act 5.1 and HIV Env fusion 17.1[16.7 µM].
For COC(=O)c1ccc2nc(Nc3nc4ccc(F)cc4s3)sc2c1 the results were PAX8 inh HTS 79.7*, EWS-Fli inh 76.7*, Statin myotox sup 2.5, miR122 inh 6.8 and HIV Env fusion 56.9*.
COc1cccc(C#Cc2ccc([C@@H]3[C@H](CO)N4C(=O)CN(C(=O)c5ccccc5)C[C@@H]34)cc2)c1 was read as PAX8 inh HTS 69.1*, EWS-Fli inh -1.8 and INS-1E GSIS act -34.2.
`Cc1cc2c(cc1C)CSC(c1ccccc1O)SC2` gave Statin myotox sup 15.0, miR122 inh 2.2 and HIV Env fusion -39.0.
For CCCC(=O)N1CC2(C1)CN(C(=O)C1CCCC1)[C@H](CO)c1[nH]c3cc(OC)ccc3c12 the results were INS-1E GSIS act -10.7.
`C[C@@H]1CN([C@@H](C)CO)C(=O)c2cc(NS(=O)(=O)c3cccs3)ccc2O[C@@H](C)CCCCO[C@H]1CN(C)C(=O)Cc1ccccc1` gave PAX8 inh HTS -22.5, EWS-Fli inh -6.5, INS-1E GSIS act -14.2, miR122 inh 0.2[16.7 µM] and HIV Env fusion -7.2[16.7 µM].
`COc1ccc(CN(C)C[C@H]2OCCCC[C@H](C)Oc3ccc(NS(=O)(=O)c4ccccc4)cc3C(=O)N([C@H](C)CO)C[C@H]2C)cc1` gave PAX8 inh HTS 36.4, EWS-Fli inh 7.7, INS-1E GSIS act -27.9, miR122 inh -0.7[16.7 µM] and HIV Env fusion -4.7[16.7 µM].
`C[C@@H]1CN([C@H](C)CO)C(=O)c2cc(NC(=O)Nc3ccc(C(F)(F)F)cc3)ccc2O[C@@H](C)CCCCO[C@H]1CN(C)S(=O)(=O)c1cccs1` gave PAX8 inh HTS 70.9*, EWS-Fli inh 4.1, Statin myotox sup -48.9, INS-1E GSIS act 5.4, miR122 inh -5.9[16.7 µM] and HIV Env fusion 20.0[16.7 µM].
Screening COc1ccc(CN(C)C[C@@H]2OCCCC[C@@H](C)Oc3ccc(NC(=O)NC4CCCCC4)cc3C(=O)N([C@@H](C)CO)C[C@H]2C)cc1 returned EWS-Fli inh -5.5, INS-1E GSIS act -9.3, miR122 inh 0.5[16.7 µM] and HIV Env fusion -1.0[16.7 µM].
Screening S=c1[nH]cc(-c2ccccc2)n1-c1ccccc1 returned PAX8 inh HTS -16.4, Statin myotox sup 97.9*, miR122 inh -0.1 and HIV Env fusion -31.0.
COc1ccc(S(=O)(=O)Nc2ccc3c(c2)CC(=O)N([C@H](C)CO)C[C@H](C)[C@H](CN(C)S(=O)(=O)c2ccc(OC)cc2)O3)cc1 was read as PAX8 inh HTS 8.8, EWS-Fli inh 5.5, Statin myotox sup -19.7, INS-1E GSIS act -16.2, miR122 inh 4.2[16.7 µM] and HIV Env fusion 56.2*[16.7 µM].
`C[C@H](O)C#Cc1ccc2c(c1)O[C@@H](CN(C)Cc1ccc(-c3ccccc3)cc1)[C@@H](C)CN([C@H](C)CO)S2(=O)=O` gave PAX8 inh HTS 94.3*, EWS-Fli inh 20.3, Statin myotox sup -35.4, INS-1E GSIS act -5.9 and miR122 inh -34.2[16.7 µM].
Screening CO[C@@H]1CN(C)C(=O)c2ccc(NC(=O)C3CC3)cc2OC[C@@H](C)N(C(C)=O)C[C@H]1C returned INS-1E GSIS act 0.9.
